Rtt109 HAT inh: inhibitors of Candida albicans Rtt109/Vps75 histone acetyltransferase. inhibition, % at 34.9 µM. actives 0.16% (n = 330,000). AID 540336. Q5AAJ8. purified Rtt109/Vps75, ThioGlo CoA-SH fluorescence, 4 h;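 active = inhibition of at least 50% in every replicate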
Target sequence (Q5AAJ8 whole entry, looked up): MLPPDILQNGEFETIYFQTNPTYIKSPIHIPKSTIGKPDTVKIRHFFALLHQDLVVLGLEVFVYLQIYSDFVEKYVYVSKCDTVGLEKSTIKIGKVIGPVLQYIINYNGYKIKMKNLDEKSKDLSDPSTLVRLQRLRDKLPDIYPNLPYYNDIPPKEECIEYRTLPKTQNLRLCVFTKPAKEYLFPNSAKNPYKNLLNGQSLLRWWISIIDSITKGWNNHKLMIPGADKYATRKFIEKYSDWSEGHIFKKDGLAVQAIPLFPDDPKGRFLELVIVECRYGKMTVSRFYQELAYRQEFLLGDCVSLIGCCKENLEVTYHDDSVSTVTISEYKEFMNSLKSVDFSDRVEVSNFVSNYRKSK
ABHD5-PLIN5 inh: ABHD5-PLIN5 protein interaction inhibition; Q00G26+Q8WTS1; inhibition, % at 4 µM; Split G. princeps luciferase complementation, luminescence, 4 h; actives 0.78% (n = 360,000); AID 602281;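 active = inhibition above the mean inhibition across every tested compound plus 3 SD, cut at about 22% in these data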;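 also: 0% = DMSO only wells and the 100% control is not disclosed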
ALR inh: human ALR oxidase inhibition via reduced H2O2; P55789; purified ALR, DTT oxidation, H2O2 HRP-luminol luminescence; inhibition, % (test concentration not listed); actives 3.8% (n = 290,000); AID 485317;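 active = mean replicate inhibition above about 79%, with every replicate also reaching it, limit read from the data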
Target sequence (P55789 whole entry, looked up): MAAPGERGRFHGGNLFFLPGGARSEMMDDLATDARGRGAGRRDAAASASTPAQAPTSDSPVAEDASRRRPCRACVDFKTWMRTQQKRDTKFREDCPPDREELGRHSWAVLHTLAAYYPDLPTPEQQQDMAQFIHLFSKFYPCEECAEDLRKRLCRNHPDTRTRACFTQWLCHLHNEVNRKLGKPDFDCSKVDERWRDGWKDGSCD
PRMT1 FP inh: PRMT1 (human) inhibition, primary screen. Q99873. recombinant PRMT1, activity-based probe fluorescence polarization. inhibition, % at 2.79 µM. actives 1.3% (n = 370,000). AID 652257;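 active = inhibition above about 21% made by adding two undisclosed values, limit read from the data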
LANA-H2B inh: blocks KSHV LANA binding to histone H2A/H2B. Q9QR71. actives 0.6% (n = 320,000). cell-free LANA-H2A/H2B peptide, fluorescence polarization. inhibition, % (test concentration not listed); in the data active = inhibition mostly above about 10%, no sharp cut-off; inactive = mostly below about 6.7%
rCAG binder: binds r(CAG) RNA repeats | inhibition, % at 3 µM | actives 1.3% (n = 370,000) | r(CAG) RNA repeat, TO-PRO-1 dye displacement fluorescence;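 active = inhibition above the plate cutoff, the mean of all test compounds on that plate plus 3 SD, cut at about 35% in these data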;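 also: 0% = DMSO alone and 100% = 100 µM mitoxantrone as full dye displacement; higher means more dye released from RNA so lower well fluorescence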
Active calls of the source: *; ! = not confirmed by another sample. Sampled rows, rich in hits. Any-hit rate of the full collection: about 5.9%.

For OC(CNCCc1c[nH]c2ccccc12)c1ccccc1 (stereo not drawn) the results were Rtt109 HAT inh 1.9, ABHD5-PLIN5 inh -3.8, ALR inh -4.0, PRMT1 FP inh 3.4, LANA-H2B inh -11.3 and rCAG binder 1.7.
`COc1cc(OC)c(OC)cc1/C=C1/C(=O)NC(=O)N(Cc2ccccc2)C1=O` gave Rtt109 HAT inh -4.2, ABHD5-PLIN5 inh 11.1, ALR inh 2.7, PRMT1 FP inh 12.2, LANA-H2B inh 4.1 and rCAG binder 5.3.
Screening CN1C(=O)C(=Cc2ccc(SC3CCCCC3)o2)C(=O)N(C)C1=O returned Rtt109 HAT inh -3.6, ABHD5-PLIN5 inh 7.0, ALR inh 88.0*, PRMT1 FP inh 12.4, LANA-H2B inh 0.4 and rCAG binder 12.8.
For c1ccc2c(c1)CSc1ccccc1C2C1=NCCN1 (stereo not drawn) the results were Rtt109 HAT inh 8.9, ABHD5-PLIN5 inh 6.9, ALR inh 0.9, PRMT1 FP inh 2.9, LANA-H2B inh -0.6 and rCAG binder -1.2.
For CCOc1ccc(-c2cc(C)[n+](CCO)c(-c3ccc(OCC)cc3)c2)cc1 the results were Rtt109 HAT inh -59.9, ABHD5-PLIN5 inh 6.2, PRMT1 FP inh 1.0, LANA-H2B inh -5.2 and rCAG binder 6.3.
Screening O=C(CCN1CC1)OCCOC(=O)CCN1CC1 returned Rtt109 HAT inh -3.9, ABHD5-PLIN5 inh 7.6, PRMT1 FP inh -1.0 and rCAG binder -0.1.
O=C(N/N=C/c1c(O)n(Cc2ccccc2)c(=O)[nH]c1=O)c1ccccc1O was read as Rtt109 HAT inh 19.4, ABHD5-PLIN5 inh 2.9, ALR inh 55.6, PRMT1 FP inh 2.5, LANA-H2B inh -14.6 and rCAG binder 81.0*.
For CN1Cc2cccnc2N(C)Cc2cc(Cl)ccc21 the results were Rtt109 HAT inh -0.4, ABHD5-PLIN5 inh -6.4, ALR inh 98.8*, PRMT1 FP inh -1.2, LANA-H2B inh 1.6 and rCAG binder -6.7.
For Cc1ccc(CC2C(=O)N(C)C(=O)N(C)C2=O)s1 the results were Rtt109 HAT inh -0.8, ABHD5-PLIN5 inh -7.6, ALR inh 11.6, PRMT1 FP inh 21.2*, LANA-H2B inh -6.4 and rCAG binder 7.3.
CN(C)P(=O)(C(Cl)=C(N1CCCCC1)N1CCCCC1)N(C)C was read as Rtt109 HAT inh -1.8, ABHD5-PLIN5 inh -27.5, ALR inh 98.4*, PRMT1 FP inh 0.5, LANA-H2B inh 1.7 and rCAG binder -12.9.
For COc1ccc(CC2C(=O)N(C)C(=O)N(C)C2=O)c(OC)c1 the results were Rtt109 HAT inh 6.8, ABHD5-PLIN5 inh 0.0, ALR inh -9.9, PRMT1 FP inh 3.5, LANA-H2B inh -2.8 and rCAG binder -2.4.
`O=C(Nc1ccccc1)N1Cc2cc(Br)ccc2-n2nncc2C1` gave PRMT1 FP inh 1.2 and rCAG binder 1.1.
For CC(C)C[C@H]1C(=O)N2CCCC2[C@]2(O)O[C@](NC(=O)[C@@H]3C=C4c5cccc6[nH]cc(c56)CC4N(C)C3)(C(C)C)C(=O)N12 (stereo partly drawn) the results were Rtt109 HAT inh 1.2, ABHD5-PLIN5 inh -7.0, ALR inh -52.1 and LANA-H2B inh 21.2*!.
Cc1cc(C)cc(N2C(=O)NC(=O)/C(=C\c3cccn3-c3ccc(Cl)cc3)C2=O)c1 was read as Rtt109 HAT inh 5.7, ABHD5-PLIN5 inh -2.6, ALR inh 97.8*, PRMT1 FP inh 2.5, LANA-H2B inh -1.2 and rCAG binder 8.5.
For C/C1=C\[C@@H](C)C/C=C/[C@H]2[C@@H]3O[C@]3(C)[C@@H](C)[C@H]3[C@H](Cc4c[nH]c5ccccc45)NC(=O)[C@]32C(=O)/C=C/C(=O)[C@@H]1O the results were Rtt109 HAT inh 13.0, ABHD5-PLIN5 inh 69.6*, ALR inh 1.2 and LANA-H2B inh 7.5.
`CC1CC(OP(O)(=S)c2ccc(N(C)C)cc2NC(=O)c2cccs2)CC(C)(C)C1` (stereo not drawn) gave Rtt109 HAT inh 6.2, ABHD5-PLIN5 inh 1.6, ALR inh 98.6*, PRMT1 FP inh 7.1, LANA-H2B inh 5.3 and rCAG binder 21.6.
`COc1ccc(Cn2c(O)c(/C=N/NC(=O)c3ccccc3)c(=O)[nH]c2=O)cc1` gave Rtt109 HAT inh 11.4, ABHD5-PLIN5 inh 8.8, ALR inh 36.6, PRMT1 FP inh 4.5, LANA-H2B inh -0.3 and rCAG binder 29.9.
Screening CN1C(=O)C(=Cc2ccccc2OCc2ccccc2Cl)C(=O)N(C)C1=O returned Rtt109 HAT inh -2.6, ABHD5-PLIN5 inh 21.1, ALR inh 33.8, PRMT1 FP inh 22.7*, LANA-H2B inh -1.3 and rCAG binder 1.4.
Screening Cc1ccsc1-c1nc(CSCC(=O)N2CCC3(CC2)OCCO3)c(C)o1 returned Rtt109 HAT inh -28.5, ABHD5-PLIN5 inh -1.2, ALR inh 98.8*, PRMT1 FP inh 0.6, LANA-H2B inh 0.1 and rCAG binder -4.9.
`CCOP(=O)(CCP(=O)(OCC)OCC)OCC.C[CH2][Sn]([Cl])([Cl])[CH2]C` gave Rtt109 HAT inh 2.9, ABHD5-PLIN5 inh 78.2*, PRMT1 FP inh 6.6 and rCAG binder 2.9.
CCC12C=CCN3CCC4(c5cc(Br)c(OC)cc5N(C)C4C(O)(C(=O)OC)C1OC(C)=O)C32 (stereo not drawn) was read as Rtt109 HAT inh -5.8, ABHD5-PLIN5 inh 6.0, ALR inh 84.7*, PRMT1 FP inh 1.1, LANA-H2B inh 0.5 and rCAG binder -7.9.
Screening C=CCOc1ccc(CC2C(=O)N(C)C(=O)N(C)C2=O)cc1 returned Rtt109 HAT inh -1.5, ABHD5-PLIN5 inh 2.4, ALR inh 19.2, PRMT1 FP inh 3.3, LANA-H2B inh -0.3 and rCAG binder 10.1.
`O=C(O)CCn1cc(C=C2C(=O)NC(=S)NC2=O)c(-c2cc3ccccc3oc2=O)n1` gave Rtt109 HAT inh 5.8, ABHD5-PLIN5 inh 0.5, PRMT1 FP inh 11.8 and rCAG binder 4.6.
Screening Cc1ccc(Cn2cc(C=O)c(-c3ccc(C)cc3)n2)cc1 returned Rtt109 HAT inh -1.8, ABHD5-PLIN5 inh -4.5, ALR inh 90.0*, PRMT1 FP inh 0.9, LANA-H2B inh -2.4 and rCAG binder -3.7.
For Cn1cc(C=C(C#N)C#N)c2ccccc21 the results were Rtt109 HAT inh -16.8, ABHD5-PLIN5 inh -3.1, ALR inh -15.7, PRMT1 FP inh -1.4, LANA-H2B inh active and rCAG binder -2.4.
O=c1[nH]c(=O)n(Cc2ccco2)c(O)c1C=NCc1ccc2c(c1)OCO2 was read as Rtt109 HAT inh 2.5, ABHD5-PLIN5 inh 1.9, ALR inh -0.9, PRMT1 FP inh 23.2*, LANA-H2B inh -1.3 and rCAG binder 8.7.
`COP(=O)(OC)OC=C(Cl)Cl` gave PRMT1 FP inh 5.9 and rCAG binder 2.0.
CC(C)C(CN1CCC(C)(c2cccc(O)c2)[C@@H](C)C1)NC(=O)C1Cc2ccc(O)cc2CN1 (stereo partly drawn) was read as PRMT1 FP inh -2.1 and rCAG binder 2.3.

High-throughput results deposited in PubChem BioAssay by several laboratories.
